# Screening data: PubChem BioAssay, National Center for Advancing Translational Sciences (NCATS)
# This is one part of a sample in which hits are shown more often than they occur.
# Shiga inhibitor – A qHTS for Small Molecule Inhibitors of Shiga Toxin; Vero cells, Shiga toxin protein synthesis inhibition reporter; inhibition, % at 38.7 µM; actives 9.2% (n = 290,000); AID 2315, 2010; in the data active means inhibition mostly above about 28%, no sharp cut-off; inactive means mostly below about 43%; further: 0% is about no effect
# LmPK inh – qHTS Assay for Inhibitors of Leishmania Mexicana Pyruvate Kinase (LmPK) | Q27686 | purified LmPK, Kinase-Glo ATP luminescence, 1 h | Potency, µM (series often up to 57.5 µM), without a hit: at the top dose activity change, negative = inhibition, most hits filed as inhibitors | actives 0.37% (n = 290,000) | AID 1721, 2009; further: potency means the concentration at half of the fitted maximal effect; on the % scale 0 is the no-effect control and ±100 the full control effect
# Target sequence (Q27686 whole entry, looked up): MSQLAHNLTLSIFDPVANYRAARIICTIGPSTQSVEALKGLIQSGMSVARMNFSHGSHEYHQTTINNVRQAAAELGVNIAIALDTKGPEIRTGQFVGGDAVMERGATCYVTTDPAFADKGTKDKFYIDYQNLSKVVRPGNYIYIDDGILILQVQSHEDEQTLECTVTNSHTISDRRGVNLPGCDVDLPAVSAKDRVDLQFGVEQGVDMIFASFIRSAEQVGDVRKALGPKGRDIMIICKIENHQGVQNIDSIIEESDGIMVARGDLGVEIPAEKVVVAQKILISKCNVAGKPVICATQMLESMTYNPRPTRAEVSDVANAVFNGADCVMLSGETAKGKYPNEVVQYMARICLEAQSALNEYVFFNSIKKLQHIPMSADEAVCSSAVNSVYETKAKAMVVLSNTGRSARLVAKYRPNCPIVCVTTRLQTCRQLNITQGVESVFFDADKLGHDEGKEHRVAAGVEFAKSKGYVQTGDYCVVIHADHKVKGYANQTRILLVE
#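 0.1 nM LmPK, 0.5 mM PEP, 0.1 mM ADP; 50 mM imidazole pH 7.2, 7 mM MgCl2, 50 mM KCl; 1 h RT. Kinase-Glo luminescence readout, normalized to no-enzyme (full inhibition) and uninhibited wells.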
# CHX counter – Cycloheximide Counterscreen for Small Molecule Inhibitors of Shiga Toxin. cell reporter, cycloheximide protein synthesis inhibition counterscreen. max response, %. actives 12% (n = 300,000); in the data active means max response mostly above about 13%, no sharp cut-off; inactive means mostly below about 14%; further: read at 38.3 µM for the half of the compounds with a filed dose; 0% is about no effect
# FBPA Giardia inh – qHTS Assay for Inhibitors of Fructose-1,6-bisphosphate Aldolase from Giardia Lamblia. A8B2U2. Potency, µM (titrated, usually from 59.6 µM), for inactives: at the top dose activity, negative = inhibition, usual class: inhibitors. purified Giardia FBPA. AID 2451, 2010. actives 0.71% (n = 290,000); further: potency means the concentration at half of the fitted maximal effect; on the % scale 0 is the no-effect control and ±100 the full control effect; nearly all actives have a fitted effect of over 55% in size
#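 Giardia FBPA (40 nM reagent) was preincubated 10 min at RT with compound (up to 57.5 uM final), then substrate plus GAPDH/TPI/NAD/arsenate coupling system with diaphorase/resazurin was added; resorufin fluorescence (525/598 nm) was read after 20 min.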
# RE007 growth inh – qHTS Assay for Inhibitors of the HIV-1 protein Vpr; actives 0.21% (n = 360,000); S. pombe RE007 Vpr strain, BacTiter-Glo ATP luminescence, 24 h; AID 651644, 2012; Potency, µM (series often up to 92.2 µM), for the others: at the top dose activity change, negative = less growth, actives largely listed as inhibitors; active means well fitted falling curve with a large enough effect; inconclusive means small, poorly fitted or top-dose-only effect; inactive means no such curve, though single readings can be large or run the other way; further: potency means the concentration at half of the fitted maximal effect; on the % scale 0 is the no-effect control and ±100 the full control effect; nearly all actives have a fitted effect of over 50% in size
#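 Fission yeast strain RE007, carrying one chromosomally integrated HIV-1 vpr copy, was seeded at OD 0.01 in PMG+AL medium with 23 nL pinned compound. After 24 h at 30 °C and 99% humidity, viability was read by BacTiter-Glo luminescence.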
# TbPYK inhibitor – qHTS of Trypanosoma Brucei Inhibitors. TbPYK enzyme, Kinase-Glo Plus ATP luminescence, 45 min. Potency, µM (highest dose often 76.8 µM), for the others: at the top dose activity, negative = inhibition, usual class: inhibitors. actives 0.12% (n = 410,000); further: potency means the concentration at half of the fitted maximal effect; on the % scale 0 is the no-effect control and ±100 the full control effect; nearly all actives have a fitted effect of over 50% in size
#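 ADP (130 uM final) triggers the TbPYK reaction after compound addition; incubation is 45 min at room temperature. Kinase-Glo Plus is then added and luminescence imaged. Normalized data are fitted to concentration-effect curves.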
# * marks the source's active call; other numbers are inactive results; ? = inconclusive; nt = no result given; [ ] = remark or other dose. Unless noted, the call rests on the fitted dose curve; in most records, active means well fitted curve in the direction sought with a large enough effect; inconclusive means small, poorly fitted or top-dose-only effect, or another doubt; inactive means no such curve, though single readings can be large; an effect the other way counts as inactive or inconclusive.
SMILES,Shiga inhibitor,LmPK inh,CHX counter,FBPA Giardia inh,RE007 growth inh,TbPYK inhibitor
O=C(Nc1ccc2c(c1)OCO2)C1CCN(C(=O)CSc2ncnc3ccccc23)CC1,44*,-4%,34*,-2%,5%,-16%
N/C(=N\C(=S)Nc1ccccc1)c1ccccc1,99*,5%,40*,-25%,-17%,0%
CCOc1ccc(C2C(C(=O)c3cccs3)=C(O)C(=O)N2Cc2cccnc2)cc1OC (centres undefined),60*,6%,34*,-17%,1%,-10%
On1c(-c2ccc(Cl)cc2)nc2ccccc21,63*,2%,43*,?,?,-4%
CCCCSCCCNC(=O)C1CCN(Cc2nc(-c3ccc(CC)cc3)oc2C)CC1,nt,nt,nt,nt,nt,2%
Cc1cc(N2CCOCC2)c(F)cc1C(=O)c1ccccc1,17,3%,0,5%,13µM*,0%
CCOc1ccc(CNC(=O)c2ccc3c(c2)nc2n3CCCCC2)cc1,nt,nt,nt,nt,nt,-14%
CCN(CC)S(=O)(=O)c1cccc(C(=O)NC(C(=O)Nc2nnc(C3CC3)s2)C(C)C)c1 (centres undefined),3,3%,7,1%,3%,0%
Cc1ccc(C)c(NC(=S)c2nc3ccccc3s2)c1,42*,-3%,26*,16%,-8%,-14%
CC(=O)c1cccc(NC(=O)COc2ccccc2)c1,67,7%,18*,0%,0%[3.69 µM],nt
Cc1cc(C(=O)CSc2nncn2C)c(C)n1-c1ccccc1,59*,-14%,34*,-25%,-5%,-3%
NC(=O)C1(N2CCCCC2)CCN(CCCC(=O)c2ccc(F)cc2)CC1,-2,nt,-6,-9%,nt,0%
COc1cccc(-c2nn(Cc3ccccc3)cc2CO)c1,90*,2%,45*,1%,18%,1%
O=C(Nc1cccc(Cl)c1)Nc1ccccc1C(=O)NCc1ccco1,55*,-21%,32*,-15%,14%,-2%
CNC(=O)N(O)C1N(/N=C/c2ccc(C)cc2)C(=S)SC1(C)C (centres undefined),3,2%,-4,?,24%,4%
N/C(Cc1ccc(Cl)c(Cl)c1)=N\OC(=O)c1cccs1,-5,1%,2,1%,-23%,-2%
Cc1cc(S(=O)(=O)NCCc2csc(-c3cccc(F)c3)n2)ccc1F,nt,nt,nt,nt,nt,-6%
O=C1CCCC(O)=C1N=Nc1ccc(Cl)c(Cl)c1,15,-8%,23*,-8%,-23%,-1%
O=C(NC(=S)N1CCOCC1)c1cc2ccccc2o1,70*,?,12*,?,-6%,-21%
Cn1c(SCc2nc3ccccc3[nH]2)nnc1-c1cnccn1,43,-7%,27,-15%,4%,-7%
CN(CC(=O)Nc1ccc(Br)cc1)Cc1ccccc1,7,0%,19*,0%,3%,4%
CCc1ccc(-n2nc(C)c3c(C(=O)Nc4cc(OC)cc(OC)c4)cc(C)nc32)cc1,nt,nt,nt,nt,nt,1%
CCOc1ccc(C(=O)C2CCN(CC(=O)Nc3nccs3)CC2)cc1,-4,-2%,-7,?,3%,-1%
COc1ccc(-c2ncc3ccccn23)cc1OC,10,-1%,24*,?,-6%,24%
COc1ccc(CC(=O)O/N=C(\N)c2ccccc2)cc1OC,42*,-5%,38*,-1%,3%,-5%
CC(=O)N1N=C(c2ccccc2)CC1c1cccs1 (centres undefined),-4,4%,10,7%,-8%,-11%
COc1ccc(CC(=O)N2CCc3cc(OC)c(OC)cc3C2COc2cc(C)cc(C)c2)cc1OC (centres undefined),nt,nt,nt,nt,nt,-1%
CN=C1N[C@H](c2ccccc2)N(c2ccccc2)S1,28,nt,27*,22µM*,nt,nt
c1ccc2c(-c3nc4ncccc4o3)cccc2c1,34,3%,20*,-7%,?,5%
